Results on 6 compounds are retold here after PubChem BioAssay.

Assay [1] is described as follows: Her2 expression decrease, cell viability multiplex – SKBR3 breast tumor cells, AlphaScreen, ATP viability, primary screen (AID 461;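 active = Her2 level under about 52% in both replicate screens, with viability over 70% of control, limit read from the data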;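 as to Her2 level: lower value means less Her2 protein in the cells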;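 as to viability: percent of carrier control wells set as 100% viability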). As to conditions: SKBR3 Her2 protein level, 18-24 h, measured here: SKBR3 viability, ATP luminescence, at 10 µM. A general note: In Alpha technology, singlet oxygen from a donor bead excites a nearby acceptor bead.
In assay [2] the target is Receptor tyrosine-protein kinase erbB-2 (Homo sapiens) (UniProt P04626). The assay is described as above. As to conditions: 18-24 h, at 10 µM, stronger effect = lower value.
Sequence of Receptor tyrosine-protein kinase erbB-2 (Homo sapiens) (P04626 whole entry, looked up): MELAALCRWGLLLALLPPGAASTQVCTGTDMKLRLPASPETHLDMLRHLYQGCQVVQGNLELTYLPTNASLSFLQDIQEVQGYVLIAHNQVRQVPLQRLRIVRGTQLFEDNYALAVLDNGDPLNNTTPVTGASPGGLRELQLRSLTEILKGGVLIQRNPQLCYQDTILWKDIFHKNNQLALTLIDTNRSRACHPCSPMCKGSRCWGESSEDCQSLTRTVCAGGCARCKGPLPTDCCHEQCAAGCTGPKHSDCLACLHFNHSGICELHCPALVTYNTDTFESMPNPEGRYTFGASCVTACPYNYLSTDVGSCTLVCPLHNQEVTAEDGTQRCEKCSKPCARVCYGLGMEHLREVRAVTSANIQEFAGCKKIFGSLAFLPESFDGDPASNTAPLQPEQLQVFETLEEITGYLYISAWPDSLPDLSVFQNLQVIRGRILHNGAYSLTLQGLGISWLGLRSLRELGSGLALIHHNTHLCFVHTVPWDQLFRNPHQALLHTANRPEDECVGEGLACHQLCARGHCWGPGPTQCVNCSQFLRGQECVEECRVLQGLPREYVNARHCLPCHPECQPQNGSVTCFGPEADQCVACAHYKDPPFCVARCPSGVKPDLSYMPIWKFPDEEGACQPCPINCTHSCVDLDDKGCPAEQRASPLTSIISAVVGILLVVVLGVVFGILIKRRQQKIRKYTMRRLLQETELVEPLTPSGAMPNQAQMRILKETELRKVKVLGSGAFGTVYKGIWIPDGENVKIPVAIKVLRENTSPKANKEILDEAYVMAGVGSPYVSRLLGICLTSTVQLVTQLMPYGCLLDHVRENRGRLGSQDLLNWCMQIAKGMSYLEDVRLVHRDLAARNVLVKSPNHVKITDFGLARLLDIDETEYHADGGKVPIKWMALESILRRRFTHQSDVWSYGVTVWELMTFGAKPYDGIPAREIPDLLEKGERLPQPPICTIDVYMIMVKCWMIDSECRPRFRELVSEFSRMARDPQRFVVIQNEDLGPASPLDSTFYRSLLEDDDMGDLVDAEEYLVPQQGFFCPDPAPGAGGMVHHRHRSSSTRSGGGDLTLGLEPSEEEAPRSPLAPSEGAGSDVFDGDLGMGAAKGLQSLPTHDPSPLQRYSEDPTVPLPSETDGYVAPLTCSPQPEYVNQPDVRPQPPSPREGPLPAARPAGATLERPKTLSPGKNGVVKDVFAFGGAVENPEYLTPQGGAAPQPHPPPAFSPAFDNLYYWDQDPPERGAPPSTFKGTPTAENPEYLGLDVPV
Assay [3] is described as follows: reduced viability of SK-BR-3 breast cancer cells – cell-based, 24 h, human, pilot screen (AID 572;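 active = viability at or below 10% of carrier control in both of two separate runs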;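 also: compound exposure lasted between 18 and 24 h rather than exactly 24 h; 100% = carrier-treated control wells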). To be noted: SK-BR-3 viability, CellTiter-Glo luminescence, at 10 µM, stronger effect = lower value. (In general: In ATP-based viability assays light output follows the ATP content of the culture.)
A short description of assay [4]: HUVEC growth inhibition – cell-based, human, primary screen (AID 575;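 active = viability at or below 30% in both replicate assays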;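 also: 100% = median of untreated cell wells with 0.1% DMSO on each plate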). As to conditions: HUVEC proliferation, CellTiter-Glo luminescence, 72 h; at 10 µM; stronger effect = lower value.
Assay [5] can be described thus: H69AR cell proliferation blockers – human, duplicate replicates, primary screen (AID 580;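 active = viability at or under a set limit in both replicates, limit being median viability minus 3 SD, cut at about 48% in these data, passing the limit was not always enough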;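 also: 100% = mean luminescence of untreated wells and 0% = no signal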). As to conditions: H69AR lung tumor cells viability, ATP luminescence, 72 h; at 10 µM; stronger effect = lower value.
Assay [6] is described as follows: MRP1 drug-resistance reversers in H69AR cells – cell-based, doxorubicin co-treatment, pilot screen (AID 601;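 active = viability loss from added drug above about 55%, and viability with drug at most 40%, in both replicates, limit read from the data, passing the limit was not always enough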). As to conditions: CellTiter-Glo, 72 h, at 10 µM; for differential viability (reversal): stronger effect = higher value.
Assay [7] in a line: yeast transport mutant growth inhibition pilot in 384-well plates, post-Golgi transport modulator project (AID 636; in the data active = inhibition above about 31%). To be noted: absorbance 615 nm, about 18 h, stronger effect = higher value.
Assay [8] is described as follows: growth suppression of yeast trafficking mutant, preliminary HTS, modulators of trafficking downstream of Golgi apparatus project, 1536-format plate, OD 615 nm (AID 637; in the data active = inhibition above about 30%). To be noted: yeast transport mutant growth, absorbance 615 nm, 18 h; stronger effect = higher value.
Assay [9] can be described thus: S. cerevisiae growth inhibition in permissive medium (OD615), pilot counter-assay for S. cerevisiae lifespan shortening project, permissive growth control (AID 705;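 active = growth inhibition above 25% in both replicates, a cutoff set 3 SD above the mean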). As to conditions: OD615, 24 h, at 10 µM, stronger effect = higher value.
Assay [10] is described as follows: S. cerevisiae growth inhibition in restrictive medium, OD615, pilot screen, restrictive growth control, yeast lifespan reduction project (AID 706;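 active = growth inhibition above a set limit, 3 SD over mean compound inhibition, in both replicates, cut at about 43% in these data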;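 also: modified DeaD lifespan yeast strain shifted to restrictive glucose medium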). As to conditions: OD615, 48 h, at 10 µM, stronger effect = higher value.
Assay [11] is described as follows: doxorubicin toxicity protection in MRP-1 cells – H69AR cells, CellTiter-Glo, duplicate, MRP-1 activator project, pilot screen (AID 807;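 active = viability increase at or above a cutoff of the median across tested compounds plus 3 SD, cut at about 8.5% in these data, passing the limit was not always enough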;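 also: compound pretreatment 18-22 h then 72 h combined with doxorubicin; 0% = doxorubicin alone and 100% = vehicle without doxorubicin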). As to conditions: H69AR viability with doxorubicin, CellTiter-Glo luminescence; at 10 µM; stronger effect = higher value.
Assay [12] is described as follows: viability of HCT116 without oncogenic beta-catenin – human colon tumor cells, pilot screen (AID 823;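 active = cell viability at or below a set limit in both duplicate runs, the limit being the all-compound median minus 4 SD, cut at about 23% in these data, passing the limit was not always enough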;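 also: 0% = wells killed by 20 µM Hyamine and 100% = untreated DMSO cell wells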). As to conditions: HCT116 beta-catenin knockout viability, CellTiter-Glo, 60 h; at 10 µM; stronger effect = lower value.
Assay [13] can be described thus: viability of PTEN-null HCT116 cells – cell-based, HCT116 clonal line, CellTiter-Glo, pilot screen (AID 824;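 active = viability at or below 27.92% in each of two runs, the all-compound median minus 4 SD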;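 also: 0% = 20 µM Hyamine control and 100% = vehicle cell control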). To be noted: HCT116 PTEN-deleted viability, 60 h, at 10 µM, stronger effect = lower value.
The nature of assay [14]: RAM pathway blockade in budding yeast – dse1pr::URA3 reporter, 5-FOA selection, pilot screen (AID 869).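 Also: 0% = DMSO wells with no growth and 100% = 10 µM 1-NA-PP1 with full growth; RAM network block rescues cells from 5-FOA so hits raise OD615 growth.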 To be noted: S. cerevisiae dse1pr::URA3 5-FOA growth, OD615, 2 d; at 10 µM; stronger effect = higher value; strain carries analog-sensitive mutant Cbk1 kinase.
Assay [15] in a line: RAM signaling pathway blockade in yeast – S. cerevisiae, Pdr1DBD-CYC8 efflux-inhibited sensitized strain, primary screen (AID 1298;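 active = RAM network inhibition above 8.4% in each of two replicates, 3 SD over the compound average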;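 also: 0% = DMSO untreated cells without growth and 100% = 10 µM 1-NA-PP1 full growth; higher means more yeast growth rescued from 5-FOA killing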). To be noted: S. cerevisiae cbk1-as DSE1-URA3 strain, 5-FOA growth OD615, 2 d; at 50 µM; stronger effect = higher value.
[16] abbreviates: H69AR cells + 2 uM doxorubicin, measured here: viability with 2 uM doxorubicin, stronger effect = lower value.
Where [17] appears, read: H69AR cells, compound alone cytotoxicity.

Inconclusive results are not listed. Active and inactive are the calls of the source.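 The calls were made as follows, unless noted: active = inhibition over a set limit, the all-compound mean plus 3 SD, in both replicate runs; inconclusive = over that limit in just one replicate run; inactive = at or under that limit in both runs.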

In general, viability refers to a read-out of living cells in per cent, often relative to untreated cells. Broadly, the inhibition is the relative decrease from the control value, in per cent. For the compound `CN(C)CCCN1C(=O)c2oc3ccc(Cl)cc3c(=O)c2C1c1cccnc1` (configuration not stated), the viability is 100% in assay [1]; 100% (inactive) in assay [3]; 96.7% (inactive) in [4]; 83% (inactive) in [5]; 79.9% in assay [6] (setting [16]); 83% in assay [6] (setting [17]). The viability in [12] is 93.5% (inactive); in assay [13] it was 92.7% (inactive). In addition, in [2], the Her2 level is 90.5% (inactive). In addition, the differential viability (reversal) in assay [6] (H69AR cells + 2 uM doxorubicin) was 3.07% (inactive). Also, the results for the inhibition in assay [7], in assay [8] and in assay [14] were -2.93% (inactive), 3.5% (inactive) and 0.22% (inactive), respectively. Also, the growth inhibition in assay [9] is -2.16% (inactive); in assay [10], 4.2% (inactive). Moreover, the viability increase in [11] was -1.8% (inactive). The RAM network inhibition in assay [15] is -2.19% (inactive).

Regarding `COc1cccc(NC(=O)c2nnn(Cc3ccc(Br)cc3F)c2N)c1`, the viability was 98% in [1]; 98% (inactive) in assay [3]; 59.4% (inactive) in [4]; 72% (inactive) in assay [5]; 69.2% in [6] (setting [16]); 72% in assay [6] (setting [17]). The results for the viability in assay [12] and in assay [13] were 94.5% (inactive) and 95.7% (inactive), respectively. Further, the Her2 level in assay [2] was 89% (inactive). For the same compound, the differential viability (reversal) in assay [6] (H69AR cells + 2 uM doxorubicin) is 2.77% (inactive). For the same compound, the inhibition in [7] is -3.33% (inactive); in assay [8], 2.46% (inactive); in assay [14], 1.61% (inactive). Further, the growth inhibition in assay [9] is -7.21% (inactive); in assay [10], -5.7% (inactive). Also, the viability increase in assay [11] is -0.51% (inactive). Also, the RAM network inhibition in assay [15] was 5.85% (inactive).

For the compound `CCCOc1ccc(NC2=CC(=O)CC(C)(C)C2)cc1`, the viability was 100% in [1]; 100% (inactive) in assay [3]; 87.2% (inactive) in assay [4]; 100% (inactive) in assay [5]; 93% in assay [6] (setting [16]); 100% in assay [6] (setting [17]). In addition, the values for the viability in assay [12] and in assay [13] were 95.4% (inactive) and 94.2% (inactive), respectively. The Her2 level in assay [2] is 103% (inactive). Moreover, the differential viability (reversal) in assay [6] (H69AR cells + 2 uM doxorubicin) was 7.44% (inactive). Further, the values for the inhibition in assay [7], in assay [8] and in assay [14] were -6.89% (inactive), 2.13% (inactive) and 3.14% (inactive), respectively. Besides, the values for the growth inhibition in [9] and in assay [10] were -2.65% (inactive) and -14.7% (inactive), respectively. Also, the viability increase in assay [11] is 1.27% (inactive). Besides, in assay [15], the RAM network inhibition was 6.91% (inactive).

As to `Cc1c(C(=O)OCc2ccccc2)[nH]c2c1C(=O)CC(c1ccco1)C2` (configuration not stated), the viability is 86.5% in assay [1]; 86.5% (inactive) in assay [3]; 7.06% (active) in assay [4]; 6.48% (active) in [5]; 8.71% in [6] (setting [16]); 6.48% in assay [6] (setting [17]). The viability in assay [12] was 16.3% (active); in assay [13], 18.2% (active). The Her2 level in assay [2] was 40.5% (active). In assay [6] (H69AR cells + 2 uM doxorubicin), the differential viability (reversal) was -2.23% (inactive). Besides, the inhibition in assay [7] is 4.87% (inactive); in assay [8], -0.5% (inactive); in assay [14], 1.69% (inactive). Also, the growth inhibition is -15.1% (inactive) in assay [9] and -7.56% (inactive) in [10]. In assay [11], the viability increase was -4.85% (inactive). In assay [15], the RAM network inhibition is 1% (inactive).

For `CC(C)(C)SCCNC(=O)CN1C(=O)c2ccccc2S1(=O)=O`, the viability in assay [1] is 97%; in [3], 97% (inactive); in [4], 101% (inactive); in assay [5] it was 106% (inactive); in assay [6] (setting [16]), 97.4%; in assay [6] (setting [17]) it was 106%. Moreover, the viability is 103% (inactive) in assay [12] and 99.8% (inactive) in assay [13]. For the same compound, the Her2 level in [2] is 92.5% (inactive). In assay [6] (H69AR cells + 2 uM doxorubicin), the differential viability (reversal) was 8.94% (inactive). Besides, the results for the inhibition in assay [7], in assay [8] and in assay [14] were -4.67% (inactive), 0.82% (inactive) and 1.42% (inactive), respectively. In addition, the growth inhibition in assay [9] is -13% (inactive); in assay [10] it was -6.21% (inactive). Also, the viability increase in assay [11] is -0.57% (inactive). The RAM network inhibition in [15] is 4.44% (inactive).

`Cc1cc(C)nc(NC(=O)c2cnc3sccn3c2=O)n1`: the viability in assay [1] was 106%; in assay [3] it was 106% (inactive); in assay [4], 90.5% (inactive); in assay [5], 96.5% (inactive); in assay [6] (setting [16]) it was 105%; in assay [6] (setting [17]), 96.5%. In addition, the values for the viability in assay [12] and in assay [13] were 97.7% (inactive) and 98.3% (inactive), respectively. Further, the Her2 level in assay [2] is 88.5% (inactive). Moreover, in assay [6] (H69AR cells + 2 uM doxorubicin), the differential viability (reversal) is -8.39% (inactive). In addition, the inhibition in assay [7] is -4.67% (inactive); in assay [8] it was 4.5% (inactive); in assay [14], 0.9% (inactive). The figures for the growth inhibition in assay [9] and in assay [10] were -12.5% (inactive) and -10.7% (inactive), respectively. In assay [11], the viability increase is -1.3% (inactive). Further, in assay [15], the RAM network inhibition was 0.52% (inactive).
